Only some compounds are listed: those with a hit (about 1.6% of all), similar ones and a draw of the others.
KCNQ2 inh: blocks the rat KCNQ2 potassium channel; CHO-K1 KCNQ2, FluxOR thallium flux, 20 min; stronger effect = lower value; 310,000 compounds, 1.1% hits; B-score at 10 µM;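 active = fluorescence ratio B-score at most minus 3 library SDs, with starting brightness B-score within 2 library SDs, cut at about -5.5 in these data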
Target sequence (O88943 whole entry, looked up): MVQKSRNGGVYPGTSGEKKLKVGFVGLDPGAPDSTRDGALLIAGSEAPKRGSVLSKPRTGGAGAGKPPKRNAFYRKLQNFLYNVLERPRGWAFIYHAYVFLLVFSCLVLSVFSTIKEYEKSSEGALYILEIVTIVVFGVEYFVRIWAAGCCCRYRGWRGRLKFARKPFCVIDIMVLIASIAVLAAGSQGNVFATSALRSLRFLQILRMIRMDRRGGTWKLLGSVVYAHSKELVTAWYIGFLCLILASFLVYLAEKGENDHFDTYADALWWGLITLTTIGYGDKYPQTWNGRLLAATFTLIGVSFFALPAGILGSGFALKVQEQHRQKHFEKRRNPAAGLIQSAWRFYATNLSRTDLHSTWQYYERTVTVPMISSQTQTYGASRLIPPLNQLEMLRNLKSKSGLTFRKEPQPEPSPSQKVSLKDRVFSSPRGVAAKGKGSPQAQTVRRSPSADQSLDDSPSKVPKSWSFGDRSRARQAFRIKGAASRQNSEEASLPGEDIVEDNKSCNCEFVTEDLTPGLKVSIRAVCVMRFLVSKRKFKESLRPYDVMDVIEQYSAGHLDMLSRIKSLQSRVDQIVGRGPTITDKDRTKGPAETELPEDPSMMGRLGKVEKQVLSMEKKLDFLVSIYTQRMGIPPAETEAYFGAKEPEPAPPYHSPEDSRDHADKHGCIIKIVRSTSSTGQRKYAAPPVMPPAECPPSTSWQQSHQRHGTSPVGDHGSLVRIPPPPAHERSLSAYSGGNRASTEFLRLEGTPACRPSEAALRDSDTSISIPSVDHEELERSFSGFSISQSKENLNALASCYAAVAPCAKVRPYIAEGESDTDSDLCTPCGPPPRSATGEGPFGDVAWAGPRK
KCNQ2 enhance: enhances the rat KCNQ2 potassium channel | O88943 | 310,000 compounds, 0.54% hits | AID 2239 | CHO-K1 KCNQ2, FluxOR thallium flux fluorescence; stronger effect = higher value | B-score at 10 µM;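 active = fluorescence ratio B-score at least 3 SD of library B-scores, with initial fluorescence B-score within 3 of them, cut at about 5.3 in these data; same plate scores as AID 2156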;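 note: B-score of peak minus minimum over baseline fluorescence ratio after K+ and Tl+ stimulus; positive B-score means potentiation of KCNQ2 with more thallium influx and brighter signal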
KCNQ2 block conf: rat KCNQ2 channel inhibition, confirmatory screen; shares compounds with KCNQ2 inh; KCNQ2-expressing cells, thallium flux; stronger effect = lower value; activity change, negative = inhibition, % at 10 µM; 1,000 compounds, 57% hits; AID 493025
KCNQ1 spec: selectivity of KCNQ2 inhibitors against human KCNQ1; shares compounds with KCNQ2 inh; AID 493026; 1,000 compounds, 15% hits; KCNQ1-expressing cells, FluxOR thallium flux fluorescence; stronger effect = lower value; activity change, negative = inhibition, % at 10 µM;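 active = activity change at least 3 SD of negative controls below their mean in both duplicate wells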;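 note: CHO cells stably transfected with KCNQ1 and depolarized by potassium stimulus; peak minus minimum fluorescence over baseline after thallium addition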
CHO Tl ctr: activity in parental CHO cells lacking KCNQ2; shares compounds with KCNQ2 inh; thallium flux counter-screen; stronger effect = lower value; activity change, % at 10 µM; 1,000 compounds, 14% hits
KCNQ2 inh confirm: confirmation of rat KCNQ2 potassium channel inhibitors; shares compounds with KCNQ2 inh; KCNQ2-expressing cells, automated patch clamp current; calls only at 10 µM; 550 compounds, 49% hits; AID 588531
Each line names hits and unclear results; the compound was inactive in the other large screens (follow-up assays come after a bar, where shown). Unless noted, the rule behind the calls is not given here.

CCn1cnc2cc(NCc3nc4ccccc4n3Cc3ccccc3)ccc21	KCNQ2 inh -8.5 | KCNQ2 block conf -34% | KCNQ1 spec inactive | CHO Tl ctr inactive | KCNQ2 inh confirm active
CC1CCN(c2ccc(NC(=S)NC(=O)c3ccco3)cc2)CC1	none
CCOc1ccc(CCNC(=O)C(C)N2C(=O)CC(C)(C)Sc3ccccc32)cc1 (centres undefined)	none (no result: KCNQ2 enhance)
COc1cc2cc(C(c3nnnn3Cc3ccc(F)cc3)N3CCCCCC3)c(=O)[nH]c2cc1OC (centres undefined)	KCNQ2 inh -7.71 | KCNQ2 block conf -28.0% | KCNQ1 spec inactive | CHO Tl ctr inactive | KCNQ2 inh confirm active
Cc1ccc(-c2noc(CNS(=O)(=O)c3ccccc3)n2)cc1	none
CCc1ccc(-c2csc(NC(=O)C3CCCO3)c2C(=O)OC(C)C)cc1 (centres undefined)	KCNQ2 inh -8.3 | KCNQ2 block conf -29% | KCNQ1 spec inactive | CHO Tl ctr inactive
COc1ccc(CCN(C)C(=O)c2cc(-c3ccc(C)cc3)nc3ccccc23)cc1OC	KCNQ2 inh -6.7 | KCNQ2 block conf -45% | KCNQ1 spec -46% | CHO Tl ctr -42% | KCNQ2 inh confirm active
COc1ccc(-c2[nH]ncc2-c2cnn(-c3ccccc3)c2)c(O)c1	KCNQ2 inh -7.74 | KCNQ2 block conf inactive | KCNQ1 spec inactive | CHO Tl ctr inactive
CCN1C(=O)CSC1=NC12CC3CC(CC(C3)C1)C2	KCNQ2 inh -7.8 | KCNQ2 block conf -32% | KCNQ1 spec -30% | CHO Tl ctr -30% | KCNQ2 inh confirm inactive
Nc1cccc(Oc2ccc3c(c2)C(=O)N(CC2CCCO2)C3=O)c1 (centres undefined)	none (no result: KCNQ2 enhance)
Cc1ccc2c(C)c(C(=O)NCCN3CCCC(O)C3)oc2c1C (centres undefined)	none
COc1ccccc1CNC(=O)COC(=O)c1ccc(C)c(S(=O)(=O)N2CCCCC2)c1	KCNQ2 inh -8.44 | KCNQ2 block conf -36.0% | KCNQ1 spec -39.0% | CHO Tl ctr -25.5% | KCNQ2 inh confirm active
O=C(CS(=O)(=O)c1ccccc1)Nc1nccs1	none (no result: KCNQ2 enhance)
COc1ccc(C2SCC(=O)N2CCc2ccc(OC)c(OC)c2)cc1 (centres undefined)	none
COc1cccc(/C=N/n2c(SC)nnc2-c2ccccc2)c1OC	none (no result: KCNQ2 enhance)
CC(C)c1ccc(OCC(=O)Nc2ccccc2C(=O)N2CCOCC2)cc1	none
COc1ccc(C(=O)Nn2c(C)nc3ccccc3c2=O)cc1OC	none (no result: KCNQ2 enhance)
COc1cccc(-c2cc3nc(-c4ccccc4)cc(N4CCC5(CC4)OCCO5)n3n2)c1	KCNQ2 inh -8.4 | KCNQ2 block conf -32% | KCNQ1 spec inactive | CHO Tl ctr inactive | KCNQ2 inh confirm inactive
Cc1ccc(S(=O)(=O)NCC(C)n2nc(C)cc2C)cc1 (centres undefined)	none
CC(C)c1ccc(/C=C/C(=O)NC2CCCCC2)cc1	none
COc1ccc(N2CC(NC(=O)c3ccc4ccccc4c3)CC2=O)cc1OC (centres undefined)	none
Cc1cc2ccccc2nc1SCC(=O)NC1CCCC1	none
CC(=O)NC(Cc1cccc(C)c1)C(=O)NC1CCN(S(=O)(=O)c2ccccc2)CC1 (centres undefined)	none (no result: KCNQ2 enhance)
CSC(=S)N/N=C/c1ccc(N(C)C)cc1	none
CNC(=O)COC(=O)c1ccc2c(c1)S(=O)(=O)c1ccccc1C2=O	none (no result: KCNQ2 enhance)
O=C(COC(=O)c1ccccc1NCCO)NCCc1ccccc1	none
COc1ccc(/C=C2/SC(=O)NC2=O)cc1	none (no result: KCNQ2 enhance)
Cn1c(CNc2nc3ccccc3n2CCN2CCCCC2)nc2ccccc21	none (no result: KCNQ2 enhance)
O=C(COc1ccc(Cl)cc1Cl)NCCCCc1ccccc1	KCNQ2 inh -7.8 | KCNQ2 block conf inactive | KCNQ1 spec inactive | CHO Tl ctr inactive
O=C(CN(Cc1ccccc1F)S(=O)(=O)c1ccc(Cl)cc1)NCC1CCCO1 (centres undefined)	none (no result: KCNQ2 enhance)
Cc1cc(C)n(-c2nc3ccccc3nc2N2CCCC2)n1	none (no result: KCNQ2 enhance)
CCC(=O)N1CCN(c2cc(N3CCN(C)CC3)c(F)cc2[N+](=O)[O-])CC1	none
CCOc1cc(C)cc2oc(=O)cc(-c3ccccc3)c12	none (no result: KCNQ2 enhance)
Cc1ccccc1OCC(=O)NCCC1=CCCCC1	KCNQ2 inh -7.34 | KCNQ2 block conf inactive | KCNQ1 spec inactive | CHO Tl ctr inactive
COc1ccc(NC(=O)CCCn2cnc3ccccc3c2=O)c(OC)c1	none
Cc1ccc(NC(=O)Nc2cc(S(C)(=O)=O)ccc2Cl)cc1	none (no result: KCNQ2 enhance)
CCOC(=O)N1CCN(c2nc3ccccc3nc2C(C#N)C(=O)NCCc2ccccc2)CC1 (centres undefined)	KCNQ2 inh -8.7 | KCNQ2 block conf inactive | KCNQ1 spec inactive | CHO Tl ctr inactive
Cc1nn(C(C)C(=O)NCc2ccccc2Cl)c(=O)c2c1sc1ccccc12 (centres undefined)	KCNQ2 inh -7.8 | KCNQ2 block conf -31.5% | KCNQ1 spec inactive | CHO Tl ctr inactive | KCNQ2 inh confirm active
CN(C)CCn1c2c(c(SCC(=O)Nc3ccc4c(c3)OCCO4)nc1=O)CCCC2	none (no result: KCNQ2 enhance)
O=C(/C=C/c1cccc(Cl)c1)N1CCC(Cc2ccccc2)CC1	KCNQ2 inh -11 | KCNQ2 block conf -35% | KCNQ1 spec -41% | CHO Tl ctr -34% | KCNQ2 inh confirm active
Cc1cc(C)cc(NC(=O)C2CCCN2/C=C/C(=O)C(F)(F)F)c1 (centres undefined)	none
O=C(COc1ccc(Br)cc1CNCCc1ccccc1)NCc1ccccc1	KCNQ2 inh -7.6 | KCNQ2 block conf -32% | KCNQ1 spec inactive | CHO Tl ctr inactive | KCNQ2 inh confirm active
CCN(CC)CCC(=O)c1ccc(F)cc1	KCNQ2 inh -9 | KCNQ2 block conf -36% | KCNQ1 spec inactive | CHO Tl ctr inactive | KCNQ2 inh confirm inactive
CC1CCN(C(=O)c2cc3nc(-c4ccccc4)cc(-c4ccccc4)n3n2)CC1	KCNQ2 inh -7.8 | KCNQ2 block conf -35% | KCNQ1 spec inactive | CHO Tl ctr inactive | KCNQ2 inh confirm inactive
CC(=O)N1CC(C)Sc2ccc(S(=O)(=O)NCc3ccc(Cl)cc3)cc21 (centres undefined)	none (no result: KCNQ2 enhance)
CCOC(=O)c1ccc(NC(=O)C2CC3CCC2C3)cc1 (centres undefined)	none
CN(C(=O)c1nn(C)c2c1CSc1ccccc1-2)c1ccccc1Cl	KCNQ2 inh -6.7 | KCNQ2 block conf -37% | KCNQ1 spec -40% | CHO Tl ctr -34% | KCNQ2 inh confirm inactive
COc1ccc(CCN(Cc2nc3ccccc3c(=O)[nH]2)C(=O)c2ccco2)cc1	none
CC1CCCC(C)N1CCCNC(=O)c1nn(C)c2c1CSc1ccccc1-2 (centres undefined)	none
COC(=O)c1cn(NC(=O)c2cccc(N(C)C)c2)c(=O)c2ccccc12	KCNQ2 inh -7.8 | KCNQ2 block conf -45% | KCNQ1 spec -36% | CHO Tl ctr -30% | KCNQ2 inh confirm active
COc1ccc(CCNC(=O)CNCC2CCCCC2)cc1OC	none (no result: KCNQ2 enhance)
Cc1c(CN2CCN(CC(C)C)C(CCO)C2)[nH]c2ccc(Cl)cc12 (centres undefined)	none
O=C(Cc1ccccc1)Nc1ccc(N2CCCC2)cc1	none

High-throughput results as filed in PubChem BioAssay.
